Measurements: PubChem BioAssay (EPA / NIEHS)
Results filed as inconclusive are left out. The source made the active and inactive calls. How the source made its calls, unless noted: active means hit-call score of the fitted dose curve at least 0.9, where 1 is the maximum; inactive means score below 0.9.

Key:
[1] = CCTE_Shafer_MEA_acute_burst_duration_mean: CCTE's Neural Acute Assay for Mean Burst Duration, Shafer Lab (AID 2284014);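 further: hits are decreases in mean burst duration relative to DMSO controls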
Method in brief: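 Read-out is the per-well percent change in mean burst duration (first to last spike within a single-electrode burst) between 40-min recordings before and after compound. Cultures were primary rat cortical neurons on MEAs, dosed at 0.03-40 uM on DIV 13 or 15.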

[2] = CCTE_Shafer_MEA_acute_per_burst_spike_number_mean: CCTE's Neural Acute Assay for Average Number of Spikes Per Burst, Shafer Lab (AID 2284015);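 further: hits are decreases in mean spikes per burst versus baseline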
Method in brief: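 Read-out: percent change in mean spikes per burst, each well's post-exposure 40-min recording versus its own 40-min baseline. Rat cortical cultures, DIV 13 or 15, compounds 0.03-40 uM; DMSO is negative control, loss-of-signal fitting.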

[3] = CCTE_Shafer_MEA_acute_interburst_interval_mean: CCTE's Neural Acute Assay for Mean Interburst Interval, Shafer Lab (AID 2284016);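 further: percent change of mean interburst interval versus each well's own pre-dose baseline; curves fitted for decrease in interburst interval relative to DMSO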
Method in brief: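 Rat cortical cultures, DIV 13/15; 20 min equilibration, 40 min baseline, compound 0.03-40 uM, 40 min re-recording, 37 C. Spikes detected at 8x rms noise (300-5000 Hz band-pass). Endpoint: % change in interburst interval, fitted in loss direction vs DMSO.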

[4] = CCTE_Shafer_MEA_acute_burst_percentage_mean: CCTE's Neural Acute Assay for Percentage of Spikes in a Burst, Shafer Lab (AID 2284017);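 further: curve fitted for loss of signal so potency reflects decreased burst percentage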
Method in brief: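 Rat cortical cultures, DIV 13/15, 37 C. Spikes detected at 8x rms noise (300-5000 Hz band-pass). Burst spikes/total spikes averaged across electrodes per well; % change post- vs pre-treatment (40 min each), loss-of-signal fit vs DMSO.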

[5] = CCTE_Shafer_MEA_acute_burst_percentage_std: CCTE's Neural Acute Assay for Standard Deviation of Burst Percentage, Shafer Lab (AID 2284018);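 further: fitted in the negative direction so actives lower burst percentage SD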
Method in brief: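 Value is percent change from baseline in the across-electrode SD of spikes-in-bursts percentage, wells with >/= 10 active electrodes. Acute 40-min exposure to 0.03-40 uM on DIV 13 or 15 rat cortical cultures, recorded at 37 C after 40-min baseline.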

[6] = CCTE_Shafer_MEA_acute_per_network_burst_spike_number_mean: CCTE's Neural Acute Assay for Average Number of Spikes in a Network Burst, Shafer Lab (AID 2284019)
Method in brief: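 Read-out is mean spike count per network burst, taken as percent change between a 40-min pre-exposure and a 40-min post-exposure recording per well. Rat primary cortical neurons on MEAs at 37 C, DIV 13 or 15; compounds at 0.03-40 uM.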

[7] = CCTE_Shafer_MEA_acute_per_network_burst_spike_number_std: CCTE's Neural Acute Assay for Standard Deviation of Number of Spikes in a Network Burst, Shafer Lab (AID 2284020);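 further: fitted for decrease in spike-number SD versus DMSO so actives lower it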
Method in brief: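 Spontaneous network activity of primary rat cortical neurons is recorded extracellularly before and after a 40-min compound exposure (0.03-40 uM) at 37 C. The endpoint is the well's percent change in burst spike-number SD.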

[8] = CCTE_Shafer_MEA_acute_per_network_burst_electrodes_number_mean: CCTE's Neural Acute Assay for Mean Number of Electrodes in a Network Burst, Shafer Lab (AID 2284021);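 further: curves fitted for decreases only so hits reduce electrodes per burst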
Method in brief: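 Cultures of rat cortex neurons were exposed on DIV 13 or 15 to compounds at 0.03-40 uM in at least three wells each. Activity over 40 min before and 40 min after exposure at 37 C gave the percent change in electrodes per network burst.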

[9] = CCTE_Shafer_MEA_acute_network_burst_percentage: CCTE's Neural Acute Assay for Percentage of Network Bursts, Shafer Lab (AID 2284022);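 further: curves fitted for loss so actives lower network burst percentage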
Method in brief: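 Cortical neurons from rat were grown over microelectrode arrays and used on day 13 or 15 in vitro. Wells with at least 10 active electrodes received test chemical at 0.03-40 uM. Activity during 40 min of exposure was compared with the preceding 40-min baseline.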

[10] = CCTE_Shafer_MEA_acute_cross_correlation_HWHM: CCTE's Neural Acute Assay for Cross Correlation at Half Width at Half Maximum, Shafer Lab (AID 2284026);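 further: percent change per well from pre-dose baseline in spike cross-correlogram half width; hits are a decrease in cross-correlogram half width relative to DMSO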
Method in brief: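 Primary cortex (rat), MEA, DIV 13/15; compound 0.03-40 uM; 40 min pre + 40 min post at 37 C; spike threshold 8x rms; wells need ≥10 active electrodes; endpoint = % change in cross-correlogram HWHM vs baseline, DMSO negative control.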

[11] = CCTE_Shafer_MEA_acute_synchrony_index: CCTE's Neural Acute Assay for Synchrony, Shafer Lab (AID 2284027);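 further: network synchrony index of spontaneous spiking in primary rat cortical neurons on MEAs; fitted for loss of signal so actives lower synchrony relative to DMSO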
Method in brief: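 Primary rat cortical neurons on 48-well MEAs, dosed at 0.03–40 uM on DIV 13 or 15. Spikes are recorded for 40 min at 37C before and after exposure, and synchrony index (0–1) is expressed as percent change from baseline per well.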

[12] = CCTE_Shafer_MEA_acute_AB: CCTE's Alamar Blue Assay for Cytotoxicity in the Neural Acute Assay, Shafer Lab (AID 2284069; active means hit-call score of the fitted dose curve at least 0.9, where 1 is the maximum;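 further: active compounds lower the viability signal compared with DMSO wells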)
Method in brief: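 Metabolic activity in chemically exposed rat cortical neurons (MEA cultures, day 13/15 post-plating) measured via CellTiter Blue resazurin reduction, 544/590 nm fluorescence; fitted relative to DMSO, with signal loss indicating reduced viability.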

[13] = CCTE_Shafer_MEA_acute_LDH: CCTE's Lactate Dehydrogenase Assay for Cytotoxicity in the Neural Acute Assay, Shafer Lab (AID 2284086; active means hit-call score of the fitted dose curve at least 0.9, where 1 is the maximum;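 further: active means LDH release rises above DMSO vehicle level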)
Method in brief: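 Medium from rat cortical neuron MEA cultures sampled right after the 40 min compound-exposure recording; released LDH measured by absorbance at 490 nm. Analyzed as signal gain relative to DMSO.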

[14] = read-out: Monokine induced gamma interferon (MIG), CXCL9 (gene 4283); experiment: BSK_KF3CT_MIG: BioMAP Diversity Plus: KF3CT Assay for Monokine induced gamma interferon (MIG) Biomarker Activity (AID 2284248); details: primary human keratinocytes with fibroblasts
Method in brief: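 The assay uses a co-culture of human keratinocytes and foreskin fibroblasts. Measurement occurs 24 hours after dosing, with MIG detected by ELISA and the DMSO control as baseline.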

[15] = read-out: Collagen I, COL1A1 (gene 1277); experiment: BSK_hDFCGF_CollagenI: BioMAP Diversity Plus: hDFCGF Assay for Collagen I Biomarker Activity (AID 2284250); details: primary human foreskin fibroblasts
Method in brief: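 Primary human foreskin fibroblasts exposed to chemical for 24 h; Collagen I levels measured by ELISA. Cytotoxicity checked by SRB total-protein staining in parallel cultures.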

[16] = read-out: Interferon-inducible T-cell alpha chemoattractant (ITAC), CXCL11 (gene 6373); experiment: BSK_hDFCGF_ITAC: BioMAP Diversity Plus: hDFCGF Assay for Interferon-inducible T-cell alpha chemoattractant (ITAC) Biomarker Activity (AID 2284251); details: primary human foreskin fibroblasts
Method in brief: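 Fibroblasts (human foreskin, primary) are treated with chemical, cultured 24 h, then assayed for I-TAC by ELISA. Overt toxicity is checked in parallel cultures by sulforhodamine B staining of total protein at the same time point.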

[17] = read-out: Plasminogen activator inhibitor-1 (PAI1), SERPINE1 (gene 5054); experiment: BSK_KF3CT_PAI1: BioMAP Diversity Plus: KF3CT Assay for Plasminogen activator inhibitor-1 (PAI1) Biomarker Activity (AID 2284252); details: primary human keratinocytes with fibroblasts
Method in brief: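 Human keratinocyte/foreskin fibroblast co-culture dosed for 24 h; PAI-1 measured by ELISA, fitted in positive direction against DMSO baseline. Parallel SRB total-protein staining (0.1% SRB, 560 nm) assesses overt cytotoxicity.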

[18] = read-out: Interleukin-8 (IL8), CXCL8 (gene 3576); experiment: BSK_KF3CT_IL8: BioMAP Diversity Plus: KF3CT Assay for Interleukin-8 (IL8) Biomarker Activity (AID 2284254); details: primary human keratinocytes with fibroblasts
Method in brief: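 ELISA detection of IL-8 from a human skin co-culture, keratinocytes with foreskin fibroblasts, at 24 h following chemical exposure, with gain of signal scored against DMSO controls.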

[19] = read-out: Intercellular Adhesion Molecule 1 (ICAM1), ICAM1 (gene 3383); experiment: BSK_BE3C_ICAM1: BioMAP Diversity Plus: BE3C Assay for Intercellular Adhesion Molecule 1 (ICAM1) Biomarker Activity (AID 2284278); details: primary human bronchial epithelial cells;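 further: cell-surface ICAM-1 protein level quantified by ELISA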
Method in brief: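 Primary human bronchial epithelial cells in BE3C system, 24 h after chemical dosing; cell-surface ICAM-1 measured by ELISA relative to DMSO. Parallel SRB staining (0.1% SRB after 10% TCA fixation, read at 560 nm) assessed cytotoxicity.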

[20] = read-out: Interferon-inducible T-cell alpha chemoattractant (ITAC), CXCL11 (gene 6373); experiment: BSK_BE3C_ITAC: BioMAP Diversity Plus: BE3C Assay for Interferon-inducible T-cell alpha chemoattractant (ITAC) Biomarker Activity (AID 2284279); details: primary human bronchial epithelial cells
Method in brief: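 BE3C cells (human primary bronchial epithelium), 24 h compound exposure, I-TAC by ELISA, DMSO = negative control/baseline, positive fitting direction.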

[21] = read-out: Interleukin-8 (IL8), CXCL8 (gene 3576); experiment: BSK_BE3C_IL8: BioMAP Diversity Plus: BE3C Assay for Interleukin-8 (IL8) Biomarker Activity (AID 2284280); details: primary human bronchial epithelial cells
Method in brief: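 IL-8 signal gain, normalised to DMSO vehicle, was scored after a 24 h chemical exposure of primary human bronchial epithelial cells, with detection by ELISA.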

[22] = read-out: Epidermal growth factor receptor (EGFR), EGFR (gene 1956); experiment: BSK_BE3C_EGFR: BioMAP Diversity Plus: BE3C Assay for Epidermal growth factor receptor (EGFR) Biomarker Activity (AID 2284281); details: primary human bronchial epithelial cells
Method in brief: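 Compound is added to human bronchial epithelial cells, cells incubate 24 h, then EGFR is detected by ELISA. Values reflect positive-direction fitting relative to DMSO.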

KRT18 (gene 3875) = experiment: BSK_BE3C_Keratin818: BioMAP Diversity Plus: BE3C Assay for Keratin 818 Biomarker Activity (AID 2284282); details: primary human bronchial epithelial cells
Method in brief: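 Primary human bronchial epithelial cells treated 24 h; Keratin 8/18 quantified by ELISA, fit relative to DMSO. Cytotoxicity tracked in parallel cultures by sulforhodamine B total-protein staining.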

[23] = read-out: Matrix Metallopeptidase 9 (MMP9), MMP9 (gene 4318); experiment: BSK_BE3C_MMP9: BioMAP Diversity Plus: BE3C Assay for Matrix Metallopeptidase 9 (MMP9) Biomarker Activity (AID 2284283); details: primary human bronchial epithelial cells
Method in brief: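 Cells were dosed, incubated 24 h, then assayed for MMP-9 by ELISA; activity was fitted upward against DMSO. The system used human lung primary bronchial epithelial cells, with SRB total-protein staining run alongside for cytotoxicity.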

[24] = read-out: Plasminogen activator inhibitor-1 (PAI1), SERPINE1 (gene 5054); experiment: BSK_CASM3C_PAI1: BioMAP Diversity Plus: CASM3C Assay for Plasminogen activator inhibitor-1 (PAI1) Biomarker Activity (AID 2284284); details: primary human coronary artery smooth muscle cells;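 further: PAI-1 protein level measured by ELISA 24 h after dosing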
[25] = read-out: Monocyte Chemoattractant Protein-1 (MCP1), CCL2 (gene 6347); experiment: BSK_hDFCGF_MCP1: BioMAP Diversity Plus: hDFCGF Assay for Monocyte Chemoattractant Protein-1 (MCP1) Biomarker Activity (AID 2284285); details: primary human foreskin fibroblasts
Method in brief: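 Human foreskin fibroblasts (hDFCGF system) were exposed to compound and secreted MCP-1 was measured by ELISA after 24 hours. Activity was fitted relative to DMSO. Cytotoxicity was checked by SRB total-protein staining in parallel cultures.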

[26] = read-out: Intercellular Adhesion Molecule 1 (ICAM1), ICAM1 (gene 3383); experiment: BSK_hDFCGF_ICAM1: BioMAP Diversity Plus: hDFCGF Assay for Intercellular Adhesion Molecule 1 (ICAM1) Biomarker Activity (AID 2284287); details: primary human foreskin fibroblasts
Method in brief: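 Primary human foreskin fibroblasts (hDFCGF system) dosed with chemical; ICAM-1 quantified by ELISA at 24 h relative to DMSO. Parallel SRB total-protein staining to assess overt cytotoxicity.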

[27] = read-out: TIMP metallopeptidase inhibitor 2 (TIMP2), TIMP2 (gene 7077); experiment: BSK_hDFCGF_TIMP2: BioMAP Diversity Plus: hDFCGF Assay for TIMP metallopeptidase inhibitor 2 (TIMP2) Biomarker Activity (AID 2284289); details: primary human foreskin fibroblasts
Method in brief: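 Primary human foreskin fibroblasts in the hDFCGF system, dosed for 24 h; TIMP-2 level measured by ELISA, fitted in the positive direction against DMSO; cytotoxicity checked in parallel by sulforhodamine B total protein staining.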

[28] = read-out: Thrombomodulin, THBD (gene 7056); experiment: BSK_LPS_Thrombomodulin: BioMAP Diversity Plus: LPS Assay for Thrombomodulin Biomarker Activity (AID 2284296); details: primary human HUVEC with PBMC
Method in brief: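 Human umbilical vein endothelial cells co-cultured with PBMC and stimulated with LPS; cell-surface thrombomodulin measured by ELISA 24 hours after compound. Gain or loss versus DMSO; cytotoxicity checked by SRB staining in parallel cultures.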

CD69, CD69 (gene 969) = experiment: BSK_LPS_CD69: BioMAP Diversity Plus: LPS Assay for CD69 Biomarker Activity (AID 2284303); details: primary human HUVEC with PBMC
Method in brief: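 Human umbilical vein endothelial cells co-cultured with PBMC under LPS stimulation, chemical exposure 24 h; cell-surface CD69 measured by ELISA and fitted in the positive direction versus DMSO.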

Measured: AC50

CCCC[N+](CCCC)(CCCC)CCCC
active: [1] 9.59 µM | [2] 5.44 µM | [3] 9.27 µM | [4] 9.71 µM | [5] 23.2 µM | [7] 5.6 µM | [9] 6.81 µM | [10] 2.98 µM | [11] 9.18 µM
inactive: all other assays above
